Only a selection was taken, and hits are over-represented in it overall.
Shiga inhibitor: A qHTS for Small Molecule Inhibitors of Shiga Toxin. Vero cells, Shiga toxin protein synthesis inhibition reporter. inhibition, % at 38.7 µM. 290,000 tested, 9.2% active; in the data active = inhibition mostly above about 28%, no sharp cut-off; inactive = mostly below about 43%
LmPK inh: qHTS Assay for Inhibitors of Leishmania Mexicana Pyruvate Kinase (LmPK); Q27686; purified LmPK, Kinase-Glo ATP luminescence, 1 h; Potency, µM (top dose mostly 57.5 µM), most hits filed as inhibitors; 290,000 tested, 0.37% active
Target sequence (Q27686 whole entry, looked up): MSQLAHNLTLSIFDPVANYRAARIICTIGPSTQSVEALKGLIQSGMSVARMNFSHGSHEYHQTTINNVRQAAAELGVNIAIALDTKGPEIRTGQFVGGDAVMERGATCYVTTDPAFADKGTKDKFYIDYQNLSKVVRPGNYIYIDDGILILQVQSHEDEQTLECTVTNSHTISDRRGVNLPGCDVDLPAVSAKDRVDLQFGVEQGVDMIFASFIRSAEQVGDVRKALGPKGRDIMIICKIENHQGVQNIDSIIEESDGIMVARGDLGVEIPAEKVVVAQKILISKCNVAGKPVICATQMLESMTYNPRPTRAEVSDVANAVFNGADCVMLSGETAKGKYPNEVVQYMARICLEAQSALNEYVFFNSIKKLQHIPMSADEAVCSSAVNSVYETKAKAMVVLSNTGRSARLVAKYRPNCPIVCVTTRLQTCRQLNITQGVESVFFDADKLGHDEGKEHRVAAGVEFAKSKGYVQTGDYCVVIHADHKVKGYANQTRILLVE
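Screened at intermediate enzyme activity to detect both inhibitors and activators: LmPK at 0.1 nM, with a 0.5 nM enzyme column as activation reference. PEP 0.5 mM, ADP 0.1 mM; ATP detected by luminescence after 1 h.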
Cycloheximide cs: Cycloheximide Counterscreen for Small Molecule Inhibitors of Shiga Toxin; max response, %; 300,000 tested, 12% active; cell reporter, cycloheximide protein synthesis inhibition counterscreen; in the data active = max response mostly above about 13%, no sharp cut-off; inactive = mostly below about 14%; also: read at 38.3 µM for the half of the compounds with a filed dose
FBPA Giardia inh: qHTS Assay for Inhibitors of Fructose-1,6-bisphosphate Aldolase from Giardia Lamblia | A8B2U2 | purified Giardia FBPA | Potency, µM (top dose mostly 59.6 µM), actives largely listed as inhibitors | 290,000 tested, 0.71% active | AID 2451, 2010; also: nearly all actives have a fitted effect of over 55% in size
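40 nM FBPA preincubated 10 min at RT with compound (up to 57.5 uM final), then substrate plus GAPDH/TPI/NAD/arsenate coupling and diaphorase/resazurin added. Fluorescence read after 20 min at RT, 525/598 nm.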
TbPYK inhibitor: qHTS of Trypanosoma Brucei Inhibitors | TbPYK enzyme, Kinase-Glo Plus ATP luminescence, 45 min | Potency, µM (top dose mostly 76.8 µM), hits mostly inhibitors | 410,000 tested, 0.12% active; also: nearly all actives have a fitted effect of over 50% in size
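Assay buffer: 50 mM TEA pH 7.2, 100 mM KCl, 10 mM MgCl2, 0.05% BSA, 0.01% Tween-20. Pyruvate kinase from T. brucei plus substrate met compound, then ADP (130 uM final). Luminescence was read post 45 min RT.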
RE007 growth inh: qHTS Assay for Inhibitors of the HIV-1 protein Vpr | Potency, µM (top dose mostly 92.2 µM), hits mostly inhibitors | 360,000 tested, 0.21% active | S. pombe RE007 Vpr strain, BacTiter-Glo ATP luminescence, 24 h | AID 651644, 2012; active = well fitted falling curve with a large enough effect; inconclusive = small, poorly fitted or top-dose-only effect; inactive = no such curve, though single readings can be large or run the other way; also: nearly all actives have a fitted effect of over 50% in size
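Fission yeast strain RE007, carrying one chromosomally integrated HIV-1 vpr copy, was seeded at OD 0.01 in PMG+AL medium with 23 nL pinned compound. After 24 h at 30 °C and 99% humidity, viability was read by BacTiter-Glo luminescence.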
Each line names hits and unclear results; the compound was inactive in the other large screens; ! = not confirmed by another sample. Unless noted, calls follow the shape of the dose curve; as a rule, active = well fitted curve in the direction sought with a large enough effect; inconclusive = small, poorly fitted or top-dose-only effect, or another doubt; inactive = no such curve, though single readings can be large; an effect the other way counts as inactive or inconclusive.

O=C(/C=C/c1ccccc1)NNC(=O)c1cccs1	Cycloheximide cs 23.4
CC(C)(C)c1ccc(C(=O)n2cnc3ccccc32)cc1	Shiga inhibitor 64, Cycloheximide cs 30
O=C(Nc1ccc(Br)cc1)C1CCCN1S(=O)(=O)c1ccc(F)cc1 (configuration not stated)	none (no result: Shiga inhibitor, LmPK inh, Cycloheximide cs, FBPA Giardia inh, RE007 growth inh)
Cc1cccc(C(=O)N/N=C/c2ccc[nH]2)c1	Shiga inhibitor 80, Cycloheximide cs 24, FBPA Giardia inh inconclusive (no result: RE007 growth inh)
COc1ccc(/C=C/c2cc(=O)c3cc(Cl)ccc3o2)cc1	none
CCc1ccccc1NS(=O)(=O)c1ccc2c(c1)CCCN2C(=O)C1CCC1	none (no result: Shiga inhibitor, LmPK inh, Cycloheximide cs, FBPA Giardia inh, RE007 growth inh)
O=C(Nc1ccc(F)c([N+](=O)[O-])c1)c1cccs1	none
COCCN1CCN(C(=O)c2ccc3oc(CCc4ccccc4)nc3c2)CC1	Cycloheximide cs 23.4 (no result: FBPA Giardia inh)
Nc1nc(CSc2ncn(-c3ccccc3)n2)cs1	Shiga inhibitor 92, Cycloheximide cs 38
COc1ccc(NC(=O)CCCn2c(=O)c3sccc3n(Cc3ccccc3C)c2=O)cc1	none
COc1ccccc1OCC(=O)N/N=C/C=C/c1ccc([N+](=O)[O-])o1	Cycloheximide cs 19
c1ccc(CSc2ccc(-c3ccccn3)nn2)cc1	Shiga inhibitor 110, Cycloheximide cs 52
Cc1onc(-c2c(F)cccc2Cl)c1C(=O)Nc1nc2ccccc2[nH]1	Shiga inhibitor 59.8, Cycloheximide cs 59.0
COC(=O)c1cc(-c2c[nH]c3ccccc23)n[nH]1	Cycloheximide cs 10
Cn1c(NC(=O)/C=C/c2ccc(Cl)c(Cl)c2)cc(=O)n(C)c1=O	none
COc1cccc(CNC(=O)c2ccc3c(c2)c(C)c(C)n3Cc2ccccc2)c1OC	none (no result: Shiga inhibitor, LmPK inh, Cycloheximide cs, FBPA Giardia inh, RE007 growth inh)
c1ccc(CSc2ncn(-c3ccccc3)n2)cc1	Shiga inhibitor 105, Cycloheximide cs 46
O=C(O)c1ccc(N2C(=O)CC(N3CCN(c4cccc(C(F)(F)F)c4)CC3)C2=O)cc1 (configuration not stated)	none
Fc1ccccc1Cc1noc(CN2CCC(OCc3cccnc3)CC2)n1	Shiga inhibitor 58.8, Cycloheximide cs 22.3
c1ccc(CNc2ncnc3c2cnn3-c2ccccc2)cc1	Cycloheximide cs 13
CC(C)Cc1nnc(NC(=O)CCN2C(=O)c3ccccc3C2=O)s1	none
N/C(=N\OC(=O)CC1CCCCC1)c1ccc(Br)cc1	none (no result: FBPA Giardia inh)
Cc1ccc(-c2ccc(SCC(=O)N3CCCc4ccccc43)nn2)cc1	Shiga inhibitor 52, Cycloheximide cs 24 (no result: TbPYK inhibitor, RE007 growth inh)
CC(/C=N/NC(=O)c1cccnc1)=C\c1ccccc1	Shiga inhibitor 84, Cycloheximide cs 49
COCCOc1ccc(C(F)(F)F)cc1Nc1nc2ccccc2o1	Shiga inhibitor 100, Cycloheximide cs 30, TbPYK inhibitor inconclusive
CCOC(=O)CN1C(=O)C(C)(C)Oc2ccc(C(=O)NC(C)(C)CC)cc21	Cycloheximide cs 22
Cn1c(SCc2nc3ccccc3n2CCO)nc2ccccc21	none
CCCCCOC(=O)Nc1nnc(CCC)s1	Cycloheximide cs 28
COCCN(C(C)=O)c1nnc(-c2cnccn2)s1	none
OC[C@H]1O[C@@H](n2cnc3c(NCc4ccccc4)ncnc32)[C@H](O)[C@@H]1O	none (no result: Shiga inhibitor, LmPK inh, Cycloheximide cs, TbPYK inhibitor, RE007 growth inh)
O=C(c1cc(Cc2n[nH]c(=O)c3ccccc23)ccc1F)N1CCN(C(=O)C2CC2)CC1	none (no result: Shiga inhibitor, LmPK inh, Cycloheximide cs, FBPA Giardia inh, RE007 growth inh)
O=c1oc2ccccc2cc1-c1nc(-c2cccs2)cs1	Cycloheximide cs 14
CCOc1ccc(-c2nonc2NC(=O)c2oc3cc(C)c(C)cc3c2C)cc1OCC	none (no result: Shiga inhibitor, LmPK inh, Cycloheximide cs, FBPA Giardia inh, RE007 growth inh)
COC(=O)c1ccc(-c2nc3cc(Cl)c(N)cc3s2)cc1	Shiga inhibitor 106.3, LmPK inh inconclusive, Cycloheximide cs 48.1, FBPA Giardia inh inconclusive
COc1ccccc1-c1noc(-c2ccc(NC(C)C)c([N+](=O)[O-])c2)n1	none (no result: Shiga inhibitor, LmPK inh, Cycloheximide cs, FBPA Giardia inh, RE007 growth inh)
O=C(CSc1nc2ccccc2s1)c1cc2ccccc2o1	Cycloheximide cs 24
Cc1ccnc(N/C=C(\C#N)c2nc(-c3cccc(Br)c3)cs2)c1	Cycloheximide cs 15
CC(C)CCN1C(=O)c2ccccc2CC1(C)C(=O)NC1CCC(C)CC1 (configuration not stated)	none (no result: Shiga inhibitor, LmPK inh, Cycloheximide cs, FBPA Giardia inh, RE007 growth inh)
Nn1cnnc1N/N=C/c1ccccc1C(F)(F)F	FBPA Giardia inh inconclusive
Cc1ccc(-c2ccc(SCC(=O)N3CCc4ccccc43)nn2)cc1	none (no result: TbPYK inhibitor, RE007 growth inh)
COc1cccc(OCc2nc3ccccc3c(=O)n2N)c1	Shiga inhibitor 84, Cycloheximide cs 27
COc1ccc(N(CC(=O)Nc2cccc(C(F)(F)F)c2)S(C)(=O)=O)cc1	Cycloheximide cs active
Cc1ccc(C(=O)Nc2sc3c(c2C(=O)O)CCCCC3)o1	Shiga inhibitor 54, LmPK inh inconclusive, Cycloheximide cs 37, RE007 growth inh inconclusive
CCN1CCN(Cc2c(O)ccc3oc(C)c(C(=O)Nc4ccc(OC)c(Cl)c4)c23)CC1	none (no result: Shiga inhibitor, LmPK inh, Cycloheximide cs, FBPA Giardia inh, RE007 growth inh)
CC1(C)Cc2nc3sc(C(=O)NCCCO)c(N)c3cc2CO1	Shiga inhibitor 90.5, Cycloheximide cs 28.6
c1ccc(-c2nnc(CSc3nnc(-c4cccs4)o3)o2)cc1	none
COc1ccc(CN2CCN(S(=O)(=O)c3ccc(NC(C)=O)cc3)CC2)cc1OC	none
O/N=C/c1ccc2ccccc2c1	Cycloheximide cs 21
O=C(N/N=C/c1ccc[nH]1)c1sc2ccccc2c1Cl	Shiga inhibitor 146, Cycloheximide cs 47

High-throughput results: PubChem BioAssay, National Center for Advancing Translational Sciences (NCATS)
